In PubChem BioAssay AID2289 (National Center for Advancing Translational Sciences (NCATS), 2010):
The whole screen tested about 340,000 compounds, of which about 3,300 (0.97%) were called active. Inconclusive results (about 9%) are left out. The call rests on the fitted dose curve; in most records, active means well fitted inhibition curve with a large enough effect; inconclusive means small, poorly fitted or top-dose-only effect, or effect the other way; inactive means flat fitted curve, though single readings scatter. This is one part of the list.

Assay: qHTS Assay for Modulators of miRNAs and/or Inhibitors of miR-21; further: nearly all actives have a fitted effect of over 55% in size
Details: HeLa miR-21-FLuc reporter, luciferase luminescence, 48 h; actives lower the signal
Procedure, shortened: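 Luminescence from a firefly luciferase reporter carrying a miR-21 binding site downstream, stably expressed under a CMV promoter in HeLa cells that make miR-21 endogenously, reports miRNA modulation after 48 h compound exposure up to approximately 40uM final.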
Potency means the concentration at half of the fitted maximal effect.

Potency, active:
COc1ccc(-n2cc(-c3ccccc3)nc2SC)cc1 8.26 µM
O/N=C/c1ccnc(SCc2ccccc2)n1 10.4 µM
C/C(=C\C(=O)c1ccc(C)cc1)Nc1cccc(O)c1 3.29 µM
O=C(Nc1cc(F)c(Br)cc1F)c1ccc(Cl)cc1 3.29 µM
CCn1c(C)nc2cc(C(=O)NNC(=S)Nc3ccccc3Cl)ccc21 7.36 µM
O=C(Cc1cccs1)NCc1cc(Cl)cc(Cl)c1 14.7 µM
COC(=O)c1c(-c2cccnc2)csc1NC(=O)c1cc(C)on1 2.07 µM
CCc1ccc(OCc2ccc(C(=O)OC)o2)cc1 5.21 µM
COC(=O)c1ccc(COc2ccc3c(c2)CCC3)o1 5.21 µM
Cc1ccc(Nc2c(-c3ccc(N4CCOCC4)cc3)nc3cnccn23)cc1 7.36 µM
Cc1cccc(OCc2nc3ccccc3n2C)c1 16.5 µM
Cc1cccc(NC(=O)C2Cc3ccccc3O/C2=N\O)c1 (stereo not drawn) 14.7 µM
Cc1cc(OCc2cc(C(=O)N3CCCCCC3)no2)cc(C)c1Cl 5.85 µM
O=C(/C=C/c1ccc2c(c1)OCCCO2)c1ccccc1O 2.07 µM
COc1ccc(NC(=O)C2C3CC/C=C\CCC32)cc1 (stereo not drawn) 6.56 µM
COc1ccc(-c2csc(N3CCOCC3)n2)cc1OC 5.85 µM
O=C(O)c1ccc(N/N=C/c2cc3ccccc3nc2Cl)cc1 3.29 µM
COc1ccc(-c2nnc(SCC(=O)c3cccs3)o2)c(OC)c1 6.56 µM
COc1ccc(NC(=O)Nc2ccccc2F)cc1Cl 2.07 µM
Cc1ccc(CNc2ccc3c(c2)ncn3C)cc1 3.29 µM
O=C(N=C1c2ccccc2CN1c1cccc(Cl)c1)c1cccnc1 4.65 µM
Cc1cccc(OCCCn2c(=O)sc3ccccc32)c1 14.7 µM
O=C(CC(Nc1ccc(F)cc1)C(=O)OCC(=O)c1cccs1)c1ccccc1 (stereo not drawn) 3.29 µM
Cc1cccc(CCNc2nc3ccc(C)cc3n3cnnc23)c1 16.5 µM
Cc1cccc(NC(=O)CCCc2ccccc2)c1 7.36 µM
Cc1ccc(-c2nc3ccccc3nc2NN)cc1 1.17 µM
CCSc1nc2c(cnn2-c2ccccc2)c(=O)n1N 2.33 µM
COCCCN(C(C)=O)c1nc(-c2ccccc2)cs1 6.56 µM
Cc1ccc(-c2nc(-c3ccncc3)no2)cc1 1.47 µM
Cc1[nH]c2ccccc2c1C(=O)CSC(=S)N1CCCCC1 3.29 µM
CNc1nc(N2CCc3ccccc32)ncc1F 1.85 µM
Cc1ccc2c(c1)COc1c3ccc(C(=O)N4CCCCC4)cc3nn1-2 3.69 µM
COc1ccc(-c2nc(C#N)c(NC(C)C)o2)cc1 6.56 µM
CC(C)(CO)NC(=O)c1ccc2c(c1)C(=O)c1ccccc1-2 5.21 µM
O=C(COc1ccc(F)cc1)N1CCC(c2ccccc2)C1 (stereo not drawn) 13.1 µM
Cc1ccc(NC(=S)NNC(=O)c2nn(C)c(C)c2Cl)cc1 5.85 µM
C#CC(C)(C)NC(=O)c1ccc(-c2ccccc2F)cc1 5.85 µM
COc1ccccc1-c1cc(C(=O)N2CCCC2)no1 1.85 µM
CCCSc1nnc(Nc2ccccc2C)s1 5.85 µM
Oc1cccc(-c2nc3ccc4ccccc4c3c3c2CCC3)c1 5.21 µM
O/N=C/c1ccc(OCc2ccccc2)c(Cl)c1 2.07 µM
CCN(CC)N=Nc1[nH]nc2nc(C)cc(C)c12 16.5 µM
Cc1ccccc1-c1nnc(SCC(=O)N(C)C2CCCCC2)o1 14.7 µM
Cc1ccoc1C(=O)Nc1cccc(Oc2ccccc2)c1 3.29 µM
CNC(=O)/C(C#N)=C/c1ccc(-c2ccc(OC)cc2[N+](=O)[O-])o1 18.5 µM
O=c1c(-c2ccccc2)coc2cc(O)ccc12 1.85 µM
CCCCOC(=O)c1sc2nc(C)cc(C)c2c1N 5.85 µM
Cc1ccc(NC(=O)C2Cc3ccccc3O/C2=N\O)cc1C (stereo not drawn) 14.7 µM
Cn1c(-c2cc3ccc(OC(=O)C(C)(C)C)cc3oc2=O)nc2ccccc21 3.69 µM
Cc1ccc(C(=O)NC(=S)NCC2CCCO2)cc1Br (stereo not drawn) 8.26 µM
CCOC(=O)CSc1nc(N)c(C#N)cc1C#N 8.26 µM
O=C(N/N=C1/CC2C=CCC12)c1cccs1 (stereo not drawn) 11.7 µM
Cc1ccc(NC(=O)CNCc2cccs2)c(Br)c1 14.7 µM
O=C(CSc1nnc(C2CCCCC2)o1)Nc1ccccc1Cl 7.36 µM
COc1ccc2nc3oc(C(=O)N4CCCCC4)cc3cc2c1 1.04 µM
CN(C)CCNC(=O)c1cc2sc3ccccc3c2s1 16.5 µM
CCN(CC)CCCNC(=S)Nc1ccc(Br)cc1 2.93 µM
CCOc1ccc(-c2cn3ccccc3n2)cc1[N+](=O)[O-] 2.93 µM
CNC(=O)c1sc(-c2ccc(Cl)cc2)nc1C 6.56 µM
COc1ccc(OCC(=O)Nc2ccc(-c3nc4cc(Cl)ccc4o3)cc2)cc1 2.93 µM
c1ccc(-c2nnc(-c3ccccc3)nn2)cc1 2.07 µM
CNc1nc(Nc2ccc(C)c(Cl)c2)nc(N)c1[N+](=O)[O-] 3.29 µM
Cc1ccc(Nc2ncnc(-n3cccc3)n2)cc1Cl 2.33 µM
O=C(OCc1nc2ccccc2s1)c1ccco1 7.36 µM
CCCn1cnc2cc(NCc3ccc(Br)cc3)ccc21 7.36 µM
Cc1cc(C(=O)CSc2ccc(F)cc2)cc(C)c1O 9.27 µM
Cc1ccc2oc(-c3cccc(NC(=S)NC(=O)c4cccs4)c3)nc2c1 4.14 µM
CC1CCN(C(=O)CSc2nc3ccccc3[nH]2)CC1 2.93 µM
O=C(NNc1ncnc2ccccc12)c1cccc(Cl)c1 0.927 µM
O=C(NNC(=S)Nc1ccc(Br)cc1Cl)c1ccco1 3.29 µM
C/C(=N\NC(=O)c1cccc(N/N=C(\C)c2ccccc2)c1)c1ccccc1 14.7 µM
CN(Cc1ccsc1)C(=O)CCc1nnc(CCCc2ccccc2)o1 11.7 µM
COc1cc(SC)ccc1C(=O)Nc1ccc(C)cc1C 1.85 µM
O=C(O)c1ccc(-c2nc(-c3ccccc3)cs2)cc1 2.61 µM
CC(=O)C(C)Oc1ccc2c3c(c(=O)oc2c1)CCCCC3 (stereo not drawn) 2.93 µM
Cc1ccccc1CSc1ccc(-c2ccc3c(c2)OCO3)nn1 14.7 µM
COc1cc(/C=C/c2nc3ccccc3s2)cc(OC)c1O 13.1 µM
Cc1nonc1C1CCCN1C(=O)c1cc(COc2ccc(F)cc2F)on1 (stereo not drawn) 4.14 µM
Cc1c(C(=O)N2CCc3ccccc32)oc2ccccc12 0.736 µM
COc1ccc(C(=O)/C=C/Nc2ccc(C)cn2)cc1OC 1.65 µM
O=C(c1ccc(-c2cc(Cl)ccc2Cl)o1)N1CCOCC1 18.5 µM
COc1ccc(/C(C)=N/NC(=O)c2ccccc2N)cc1 18.5 µM
CC1CC1C(=O)OCC(=O)Nc1ccc(N=Nc2ccccc2)cc1 (stereo not drawn) 1.47 µM
S=c1[nH]nc(-c2ccc(Cl)cc2Cl)n1-c1ccccc1 5.21 µM
Cc1ccc(/C(N)=N/OC(=O)c2ccc(C)cc2Cl)cc1 0.261 µM
O=C(Nc1ccc(Cl)cn1)c1ccc2c(Cl)c3c(nc2c1)CCC3 0.185 µM
c1ccc2nc(SCc3cn4ccccc4n3)cnc2c1 9.27 µM
Cc1ccc(O)c(NC(=S)NC(=O)CC(C)C)c1 5.85 µM
COc1ccc2c(c1)CC/C(=C/c1ccco1)C2=O 1.85 µM
C=CCn1c(=O)c(C(=O)Nc2ccccc2S(N)(=O)=O)c(O)c2ccccc21 4.65 µM
COc1ccc(-c2cc(CS(=O)(=O)c3ccccc3)on2)cc1 4.65 µM
CSc1ccccc1OCc1cc(C(=O)N(C)Cc2ccncn2)no1 8.26 µM
CCCOc1cccc(C(=O)Nc2ccc(Br)cc2F)c1 1.85 µM
COc1ccc(-c2csc(C3=C(O)CN(CCCN4CCCC4=O)C3=N)n2)cc1OC 16.5 µM
Cc1ccc(/C(N)=N/OC(=O)COc2ccccc2Cl)cc1 10.4 µM
COc1ccc(NC(=O)c2ccc(Br)o2)cc1 4.14 µM
Nc1c(C(=O)N/N=C/c2cccnc2)cnn1-c1ccccc1 16.5 µM
CCc1ccc(O)c(-c2cc(C(=O)Nc3cccnc3)[nH]n2)c1 2.33 µM
Cc1ccc(O)c(-n2nc3ccccc3n2)c1 11.7 µM
CC(CC(=O)c1cccs1)CC(=O)c1cccs1 11.7 µM
CC(C)(C)c1ccc(/C=C/C(=O)N2CCOCC2)cc1 6.56 µM
CCc1ccc2[nH]c(C(=O)Nc3ccc(Br)c(C)n3)cc2c1 1.65 µM
CCOC(=O)/C(C#N)=C/c1ccc(-c2ccccc2)o1 18.5 µM
Cc1c(-c2nsc(NC(=O)c3cccs3)n2)nnn1-c1ccc(F)cc1 0.521 µM
CC(C)(C)CC(=O)Nc1nnc(-c2cccs2)s1 1.31 µM
c1ccc(Nc2nnc(-c3cccc4ccccc34)o2)cc1 1.85 µM
Cn1nc(NC(=O)C(F)(F)F)c2ncc(-c3ccc(Cl)cc3)nc21 9.27 µM
Cc1cccc(NC(=O)c2cc(-c3cc(C)c(C)cc3O)n[nH]2)c1 0.736 µM
